Values joined by “and” are separate entries in the source; they are usually repeats but may differ in a detail not shown here. Identical values can stand only once. Compounds without any hit were thinned out: in the full panel of roughly 83,000, 20% have a hit.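 Compound tested at a single concentration for 48 hours in 96-well plates; a percent growth value below 10 was scored as active.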 Active and inactive are the calls of the source.
Experiments:
Assay in all cases: NCI-60 one-dose screen, 48 h (100 = growth as untreated, 0 = no growth, -100 = all killed)
T-47D breast = system: T-47D breast
BT-549 breast = system: BT-549 breast
MDA-MB-435 melanoma = system: MDA-MB-435 melanoma
SW-620 colon = system: SW-620 colon
MCF7 breast = system: MCF7 breast
HCT-116 colon = system: HCT-116 colon
HCC-2998 colon = system: HCC-2998 colon
KM12 colon = system: KM12 colon

Measured: growth

O=C(/C=C/c1cccc(Oc2ccc(Cl)cc2)c1)c1ccccc1
active: T-47D breast; 100 µM -72% | BT-549 breast; 100 µM -61.3% | MDA-MB-435 melanoma; 100 µM -84.8% | SW-620 colon; 100 µM -69.7% | MCF7 breast; 100 µM -45.3% | HCT-116 colon; 100 µM -82.2% | HCC-2998 colon; 100 µM -97.8% | KM12 colon; 100 µM -76.8%
inactive: T-47D breast; 10 µM 77% | BT-549 breast; 10 µM 102% | MDA-MB-435 melanoma; 10 µM 94.8% | SW-620 colon; 10 µM 19.7% | MCF7 breast; 10 µM 11.5% | HCT-116 colon; 10 µM 55.9% | HCC-2998 colon; 10 µM 107% | KM12 colon; 10 µM 75.3%

COc1cc2c(cc1OCCCOC1=C=C=C(c3ccc4c(c3)c3cc(-c5ccc(OCCCOc6cc7c(cc6OC)C(=O)N6CCC[C@H]6C=N7)cc5)ccc3n4S(=O)(=O)c3ccc(C)cc3)C=C1)N=C[C@@H]1CCCN1C2=O
active: SW-620 colon; 10 µM unless noted 6.31% | HCC-2998 colon; 10 µM unless noted -43.2%
inactive: T-47D breast; 10 µM unless noted 37.1% | BT-549 breast; 10 µM unless noted 277% | MDA-MB-435 melanoma; 10 µM unless noted 44.5% | MCF7 breast; 10 µM unless noted 23% | HCT-116 colon; 10 µM unless noted 136% and 11.4% | KM12 colon; 10 µM unless noted 42.1%

COc1ccc2c(c1)CC[C@@H]1[C@@H]2CC[C@]2(C)C3C(=CCC4C(=O)N(c5ccccc5)C(=O)C43)C[C@@H]12 (some centres undefined)
inactive: T-47D breast; 10 µM unless noted 99.6% | BT-549 breast; 10 µM unless noted 110% | MDA-MB-435 melanoma; 10 µM unless noted 86.4% | SW-620 colon; 10 µM unless noted 90.6% | MCF7 breast; 10 µM unless noted 111% | HCT-116 colon; 10 µM unless noted 66.9% | HCC-2998 colon; 10 µM unless noted 93.6% | KM12 colon; 10 µM unless noted 93.6%

COc1ccc(-c2cc3cnc4ccccc4c3oc2=O)cc1
inactive: T-47D breast; 10 µM unless noted 87.1% | BT-549 breast; 10 µM unless noted 101% | MDA-MB-435 melanoma; 10 µM unless noted 98.6% | SW-620 colon; 10 µM unless noted 95.8% | MCF7 breast; 10 µM unless noted 86.9% | HCT-116 colon; 10 µM unless noted 93.3% | HCC-2998 colon; 10 µM unless noted 89.2% | KM12 colon; 10 µM unless noted 103%

COc1nc2ccc(C)cc2cc1/C=[N+](\[O-])c1ccccc1
inactive: T-47D breast; 10 µM unless noted 66.5% | BT-549 breast; 10 µM unless noted 95.8% | MDA-MB-435 melanoma; 10 µM unless noted 96.9% | SW-620 colon; 10 µM unless noted 49.9% | MCF7 breast; 10 µM unless noted 58.6% | HCT-116 colon; 10 µM unless noted 15.1% | HCC-2998 colon; 10 µM unless noted 98.2% | KM12 colon; 10 µM unless noted 90.5%

C=CCNC(=O)Cc1c(-c2ccc(OC)cc2)oc2c(OC)c3c(c(OC)c12)OCO3
inactive: T-47D breast; 10 µM unless noted 101% | BT-549 breast; 10 µM unless noted 100% | MDA-MB-435 melanoma; 10 µM unless noted 103% | SW-620 colon; 10 µM unless noted 103% | MCF7 breast; 10 µM unless noted 83.9% | HCT-116 colon; 10 µM unless noted 92.8% | HCC-2998 colon; 10 µM unless noted 116% | KM12 colon; 10 µM unless noted 96.2%

C[C@@H]1O[C@@H](O[C@H]2[C@@H](OC(=O)[C@]34CCC(C)(C)C[C@H]3C3=CC[C@@H]5[C@@]6(C)C[C@H](O)[C@H](O[C@@H]7O[C@H](CO)[C@@H](O)[C@H](O)[C@H]7O)[C@@](C)(CO)[C@@H]6CC[C@@]5(C)[C@]3(C)C[C@H]4O)OC[C@@H](O)[C@@H]2O)[C@H](O)[C@H](O[C@@H]2OC[C@@H](O)[C@H](O[C@@H]3OC[C@](O)(CO)[C@H]3O[C@@H]3OC[C@@H](O)[C@H](O)[C@H]3O)[C@H]2O)[C@H]1O[C@@H]1OC[C@](O)(CO)[C@H]1O
inactive: T-47D breast; 10 µM unless noted 49.8% | BT-549 breast; 10 µM unless noted 74.4% | MDA-MB-435 melanoma; 10 µM unless noted 52.1% | SW-620 colon; 10 µM unless noted 75.4% | MCF7 breast; 10 µM unless noted 68.9% | HCT-116 colon; 10 µM unless noted 46.3% | KM12 colon; 10 µM unless noted 66.5%
active: HCC-2998 colon; 10 µM unless noted -1.75%

Source: PubChem BioAssay (NCI)
